Measurements as given in PubChem BioAssay.

Biological target: NADPH oxidase 2 (Homo sapiens) (UniProt P04839)
Experiment: compounds shifting NOX2 Amplex Red fluorescence – cell-based, HEK293-NOX2, PMA-stimulated, NOX inhibitor project, primary screen (AID 1159); note: test concentration not given here
Conditions: 45 min, higher = more signal, called active from +8 up or from −8 down

Sequence of NADPH oxidase 2 (Homo sapiens) (P04839 whole entry, looked up): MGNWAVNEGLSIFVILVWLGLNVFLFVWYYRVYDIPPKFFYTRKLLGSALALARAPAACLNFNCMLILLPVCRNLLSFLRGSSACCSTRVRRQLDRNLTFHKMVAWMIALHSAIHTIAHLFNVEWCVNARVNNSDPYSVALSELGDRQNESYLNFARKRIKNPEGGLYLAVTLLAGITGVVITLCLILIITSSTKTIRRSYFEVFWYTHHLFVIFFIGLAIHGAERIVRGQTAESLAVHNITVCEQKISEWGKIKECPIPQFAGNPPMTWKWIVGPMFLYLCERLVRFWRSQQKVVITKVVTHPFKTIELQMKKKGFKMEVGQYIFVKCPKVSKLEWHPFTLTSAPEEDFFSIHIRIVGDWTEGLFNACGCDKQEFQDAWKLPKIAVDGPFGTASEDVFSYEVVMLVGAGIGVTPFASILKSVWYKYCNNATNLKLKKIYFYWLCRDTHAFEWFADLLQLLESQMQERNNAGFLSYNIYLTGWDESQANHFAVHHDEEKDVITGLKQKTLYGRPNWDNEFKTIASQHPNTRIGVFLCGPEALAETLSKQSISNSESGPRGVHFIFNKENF

z-score, inactive:
COc1ccc(O[C@H]2C=C[C@@H](c3ccccc3)O[C@@H]2COC(=O)N2CCCCC2)cc1 -0.138
CCc1cccc(NC(=O)O[C@H]2[C@H](OC(=O)Nc3ccc4c(c3)OCO4)[C@@H](OC(=O)Nc3ccc4c(c3)OCO4)[C@@H](OC)O[C@@H]2CO)c1 -3.12
CCN1C(=O)[C@H]2[C@H]3[C@H](O)[C@H](O)CC(=NOCC=C(C)CCC=C(C)C)[C@H]3CC[C@H]2C1=O -0.516
CC(C)C[C@@H]1NC(=O)[C@H]2C[C@@H](C(=O)O)[C@@H](c3ccc(O)cc3)N2C1=O -1.72
CN(C)C(=O)[C@@]1(Cc2ccccc2)N=C(c2ccc(OCCCO)cc2)O[C@H]1c1ccccc1CN=[N+]=[N-] -1.75
CO[C@@H]1COC(=O)CC=C[C@@H](C)[C@@H]2C=C[C@H](O)[C@@H](COC(=O)CCC[C@H]1C)O2 -0.521
CC(C)CON=C1C[C@@H](O)[C@@H](O)[C@@H]2[C@@H]3C(=O)N(Cc4ccccc4)C(=O)[C@@H]3CC[C@@H]12 1.39
COC(=O)c1c(CC[C@@H](CO)NC(=O)N[C@H](Cc2ccccc2)Cn2cc(-c3ccccc3N)nn2)oc(C(C)=O)c1C(=O)OC -2.69
CO[C@@H]1COC(=O)CCC[C@@H](C)[C@H](OC)COC(=O)CCC[C@H]1C 0.545
CCOC(=O)CCN1C(=O)[C@H]2[C@H]3[C@H](O)[C@H](O)CC(=NOC[C@@H](O)COCc4ccco4)[C@@H]3CC[C@H]2C1=O 0.48
C=COC[C@H]1CN2[C@@H](CC[C@@H](C)[C@@H]2c2ccc(Br)cc2)C(=O)O1 -0.427
O=C1C[C@@H](O)[C@@H](O)[C@@H]2[C@@H]3C(=O)N(c4cccc(Oc5ccccc5)c4)C(=O)[C@@H]3CC[C@@H]12 -0.837
COc1ccc([Si](C)(C)[C@@H]2[C@@H](CCO)O[C@]3(C(=O)N(Cc4ccc(NC(C)=O)cc4)c4ccccc43)[C@H]2C)cc1 -0.371
O=C1[C@H]2[C@H]3[C@H](O)[C@H](O)CC(=NO[C@@H]4O[C@H](CO)[C@@H](O)[C@H](O)[C@H]4O)[C@H]3CC[C@H]2C(=O)N1C1CCCCC1 -0.717
COc1ccc(-c2ccc3c(n2)CCCN3CC(O)CN2CCCc3nc(C)c(C)cc32)cc1 (stereo not drawn) 1.05
O=C1CCCC2OC12C(O)CCc1ccccc1 (stereo not drawn) 0.504
C[C@@H](c1ccccc1)N1C(=O)[C@H]2[C@H]3[C@H](O)[C@H](O)CC(=NNC(=O)OCc4ccccc4)[C@H]3CC[C@H]2C1=O 0.982
COc1ccc(O[C@H]2C=C[C@@H](c3ccccc3)O[C@@H]2COC(=O)CCC(C)=NOCC[C@@H]2C=C[C@H](OC(C)=O)[C@@H](COC(C)=O)O2)cc1 -1.64
COC(=O)C1=C(C)N(Cc2ccccc2)[C@]23O[C@](C(=O)OC)(C(=O)N2[C@@H]1c1ccccc1)[C@H]1CCOC(=O)[C@H]13 0.902
Cn1c(=O)n2n(c1=O)[C@H]1[C@H](O)[C@@H]3O[C@@H]3C(=NOC[C@@H](O)COCc3ccco3)[C@H]1CC2 -1.04
C[C@@H]1CC[C@H]2C(=O)O[C@H](COc3ccc(C(C)(C)C)cc3)CN2[C@H]1c1ccc(Br)cc1 0.0709
C=CC[C@]1(C(=O)NCc2ccccc2)N=C(c2ccc(OCCCO)cc2)O[C@H]1c1ccccc1 -2.86
COCCNC(=O)OCC1CCCC2(CC(OC(=O)NCCc3ccc(F)cc3)CC(CCC(=O)N[C@@H](C)C(=O)OC)O2)O1 (stereo partly drawn) 0.769
CCOC(=O)CCN1C(=O)[C@H]2[C@H]3[C@H](O)[C@H](O)CC(=NOCc4ccccc4)[C@@H]3CC[C@H]2C1=O -0.104
CCCNC(=O)OC[C@H]1O[C@H](CCON=CC[C@@H]2C=C[C@H](OC(C)=O)[C@@H](COC(C)=O)O2)C=C[C@@H]1Oc1ccc(OC)cc1 -1.02
O=C1[C@H]2[C@H]3[C@H](O)[C@H](O)CC(=NOC[C@@H](O)COCc4ccco4)[C@H]3CC[C@H]2C(=O)N1Cc1ccc2c(c1)OCO2 -0.377
COC(=O)CC=C[C@@H](C)[C@@H](C=NO[C@@H](C)c1cc(-c2c(C)cc(C)cc2C)no1)OC -1.04
C=C(/C(=C/C[C@@H](OC(=O)c1ccncc1)c1ccc(OCCO)cc1)c1cnc2ccccc2c1)C(C)C -2.73
CC(=O)OC[C@H]1O[C@H](CC=NOC[C@@H](C)[C@H](OCc2ccccc2)C(C)C)C=C[C@@H]1OC(C)=O -0.401

Biological target: NADPH oxidase 4 (Homo sapiens) (UniProt Q9NPH5)
Sequence (Q9NPH5 whole entry, looked up): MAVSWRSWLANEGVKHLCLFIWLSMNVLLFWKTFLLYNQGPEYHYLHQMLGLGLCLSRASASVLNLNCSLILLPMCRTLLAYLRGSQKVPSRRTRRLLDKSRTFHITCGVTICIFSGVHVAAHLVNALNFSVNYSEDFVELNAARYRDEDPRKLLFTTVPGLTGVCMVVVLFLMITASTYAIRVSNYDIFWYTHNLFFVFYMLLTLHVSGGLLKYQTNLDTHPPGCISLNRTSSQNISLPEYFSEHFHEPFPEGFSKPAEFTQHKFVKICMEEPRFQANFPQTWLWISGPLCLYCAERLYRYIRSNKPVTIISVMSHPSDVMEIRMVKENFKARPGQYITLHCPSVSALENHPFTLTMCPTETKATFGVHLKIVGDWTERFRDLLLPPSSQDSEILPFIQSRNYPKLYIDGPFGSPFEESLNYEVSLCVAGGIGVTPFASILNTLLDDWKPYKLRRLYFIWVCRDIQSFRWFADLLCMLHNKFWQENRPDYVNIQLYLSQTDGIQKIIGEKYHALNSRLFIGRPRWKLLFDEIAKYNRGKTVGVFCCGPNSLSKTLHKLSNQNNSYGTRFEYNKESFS
Experiment: compounds shifting NOX4 Amplex Red fluorescence – cell-based, HEK293-NOX4, tetracycline-induced, NOX inhibitor project, primary screen (AID 1160)
Conditions: HEK293-NOX4, Amplex Red H2O2 fluorescence, 45 min; higher = more signal, called active from +8 up or from −8 down

z-score, inactive:
CC(C)c1ccc(NN2C(C(O)c3ccc4c(c3)OCO4)C=CC3C(=O)N(c4ccccc4)C(=O)C32)cc1 (stereo not drawn) -0.912
C[C@@H]1CCC2C(=O)N(Cc3ccccc3)C[C@@H](O)CN2[C@H]1c1ccc(Br)cc1 (stereo partly drawn) -0.146
O=C1[C@H]2[C@H]3[C@H](O)[C@H](O)CC(=NO[C@@H]4O[C@H](CO)[C@@H](O)[C@H](O)[C@H]4O)[C@H]3CC[C@H]2C(=O)N1Cc1ccc2c(c1)OCO2 0.514
CC[C@@H](c1ccccc1)n1c(=O)n2n(c1=O)[C@H]1[C@H](O)[C@@H]3O[C@@H]3C(=NOCC=C(C)CCC=C(C)C)[C@H]1CC2 -1.85
CC(C)(C)N1C(=O)[C@H]2[C@H]3[C@H](O)[C@H](O)CC(=NO[C@@H]4O[C@H](CO)[C@@H](O)[C@H](O)[C@H]4O)[C@@H]3CC[C@H]2C1=O -0.022
CC(C)(C)N1C(=O)[C@H]2[C@H]3[C@H](O)[C@H](O)CC(=NOCc4ccccc4)[C@@H]3CC[C@H]2C1=O 0.413
COCCOC(=O)N1C(=O)[C@@]2(c3cc(C#CCNC(N)=O)ccc31)[C@H](c1ccccc1OCCO)N1[C@H](c3ccccc3)[C@H](c3ccccc3)OC(=O)[C@H]1[C@@H]2C(=O)N1CCN(c2ncccn2)CC1 1.09
COc1ccc(O[C@H]2C=C[C@@H](c3ccccc3)O[C@@H]2COC(=O)N2CCCCC2)cc1 0.334
CCc1cccc(NC(=O)O[C@H]2[C@H](OC(=O)Nc3ccc4c(c3)OCO4)[C@@H](OC(=O)Nc3ccc4c(c3)OCO4)[C@@H](OC)O[C@@H]2CO)c1 -0.812
CCN1C(=O)[C@H]2[C@H]3[C@H](O)[C@H](O)CC(=NOCC=C(C)CCC=C(C)C)[C@H]3CC[C@H]2C1=O 0.301
CC(C)C[C@@H]1NC(=O)[C@H]2C[C@@H](C(=O)O)[C@@H](c3ccc(O)cc3)N2C1=O -2.25
CN(C)C(=O)[C@@]1(Cc2ccccc2)N=C(c2ccc(OCCCO)cc2)O[C@H]1c1ccccc1CN=[N+]=[N-] 1.17
CO[C@@H]1COC(=O)CC=C[C@@H](C)[C@@H]2C=C[C@H](O)[C@@H](COC(=O)CCC[C@H]1C)O2 0.319
CC(C)CON=C1C[C@@H](O)[C@@H](O)[C@@H]2[C@@H]3C(=O)N(Cc4ccccc4)C(=O)[C@@H]3CC[C@@H]12 0.387
COC(=O)c1c(CC[C@@H](CO)NC(=O)N[C@H](Cc2ccccc2)Cn2cc(-c3ccccc3N)nn2)oc(C(C)=O)c1C(=O)OC 0.681
CO[C@@H]1COC(=O)CCC[C@@H](C)[C@H](OC)COC(=O)CCC[C@H]1C 0.567
CCOC(=O)CCN1C(=O)[C@H]2[C@H]3[C@H](O)[C@H](O)CC(=NOC[C@@H](O)COCc4ccco4)[C@@H]3CC[C@H]2C1=O 0.771
C=COC[C@H]1CN2[C@@H](CC[C@@H](C)[C@@H]2c2ccc(Br)cc2)C(=O)O1 0.102
O=C1C[C@@H](O)[C@@H](O)[C@@H]2[C@@H]3C(=O)N(c4cccc(Oc5ccccc5)c4)C(=O)[C@@H]3CC[C@@H]12 -0.154
COc1ccc([Si](C)(C)[C@@H]2[C@@H](CCO)O[C@]3(C(=O)N(Cc4ccc(NC(C)=O)cc4)c4ccccc43)[C@H]2C)cc1 -0.0308
O=C1[C@H]2[C@H]3[C@H](O)[C@H](O)CC(=NO[C@@H]4O[C@H](CO)[C@@H](O)[C@H](O)[C@H]4O)[C@H]3CC[C@H]2C(=O)N1C1CCCCC1 1.15
COc1ccc(-c2ccc3c(n2)CCCN3CC(O)CN2CCCc3nc(C)c(C)cc32)cc1 (stereo not drawn) -0.305
O=C1CCCC2OC12C(O)CCc1ccccc1 (stereo not drawn) -0.142
C[C@@H](c1ccccc1)N1C(=O)[C@H]2[C@H]3[C@H](O)[C@H](O)CC(=NNC(=O)OCc4ccccc4)[C@H]3CC[C@H]2C1=O 1.08
COc1ccc(O[C@H]2C=C[C@@H](c3ccccc3)O[C@@H]2COC(=O)CCC(C)=NOCC[C@@H]2C=C[C@H](OC(C)=O)[C@@H](COC(C)=O)O2)cc1 -0.327
COC(=O)C1=C(C)N(Cc2ccccc2)[C@]23O[C@](C(=O)OC)(C(=O)N2[C@@H]1c1ccccc1)[C@H]1CCOC(=O)[C@H]13 0.805
Cn1c(=O)n2n(c1=O)[C@H]1[C@H](O)[C@@H]3O[C@@H]3C(=NOC[C@@H](O)COCc3ccco3)[C@H]1CC2 0.733
C[C@@H]1CC[C@H]2C(=O)O[C@H](COc3ccc(C(C)(C)C)cc3)CN2[C@H]1c1ccc(Br)cc1 -1.99
C=CC[C@]1(C(=O)NCc2ccccc2)N=C(c2ccc(OCCCO)cc2)O[C@H]1c1ccccc1 -0.495
